Reference: PubChem BioAssay (NCI)
About 83,000 compounds went through this panel and 20% of them were active in at least one assay; those are over-represented in the sample as a whole.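 Cells were grown in 96-well plates and exposed to the test compound at a single concentration for 48 hours; results are reported as percent growth, with values below 10 considered active.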 Calls of active or inactive are those of the source.

How the values were obtained:
Assay in all cases: NCI-60 one-dose screen, 48 h (100 = growth as untreated, 0 = no growth, -100 = all killed)
Settings in all cases: 10 µM unless noted
[1] = test system: NCI-H23 lung
[2] = test system: NCI-H226 lung
[3] = test system: NCI-H322M lung
[4] = test system: HOP-62 NSCLC
[5] = test system: NCI-H460 lung
[6] = test system: HOP-92 NSCLC
[7] = test system: NCI-H522 lung
[8] = test system: A549/ATCC NSCLC
[9] = test system: 786-0 renal
[10] = test system: COLO 205 colon

Measured: growth

O=c1c2cccc3c(N4CCOCC4)ccc(c32)c2nc3ccccc3n12
inactive: [1] 76.9% | [2] 91% | [3] 89.1% | [4] 86.4% | [5] 88.4% | [6] 59.2% | [7] 80.5% | [8] 92.7% | [9] 97.5% | [10] 87.6%

Brc1ccc(-c2nn(-c3ccccc3)cc2-c2nn[nH]n2)s1
inactive: [1] 92.7% | [2] 85.7% | [3] 96% | [4] 82.7% | [5] 102% | [6] 62.4% | [7] 84.1% | [8] 93.9% | [9] 88.1% | [10] 120%

COC(=O)c1sc(-c2ccc(C)cc2)cc1O
inactive: [1] 99.1% | [2] 109% | [3] 94.2% | [4] 109% | [5] 101% | [6] 105% | [7] 105% | [8] 103% | [9] 96.7% | [10] 107%

CN(C)c1ccc(/C=C/C2=[N+](C)c3ccccc3C2(C)C)cc1
active: [1] 5.41% | [6] -19.9% | [10] -76.2%
inactive: [2] 29.4% | [3] 28.7% | [4] 28.7% | [5] 20% | [7] 18.5% | [8] 15.3% | [9] 25%

CCNc1nc(-c2ccc(Cl)c(OC)c2)c(-c2ccnc(NCCNS(=O)(=O)c3ccc(Cl)cc3)n2)s1
active: [6] -2.89% | [7] -25.5% | [9] 6.16%
inactive: [1] 26.2% | [2] 20.8% | [3] 44.9% | [4] 21.5% | [5] 17.1% | [8] 27.6% | [10] 26.2%

CSc1nc(N)c2c(n1)NC(c1ccccc1)C1CCc3ccccc3C1=N2 (stereo not given)
inactive: [1] 39.4% | [2] 77.6% | [3] 112% | [4] 64.4% | [5] 57.3% | [6] 51.2% | [7] 45.9% | [8] 72.2% | [9] 69.2% | [10] 78.6%

CC(C)(C)[C@H](OCc1cn([C@H]2C[C@@H](O)[C@@H](CO)O2)c(=O)[nH]c1=O)c1ccc(C#Cc2ccccc2)cc1[N+](=O)[O-]
inactive: [1] 90.2% | [2] 99.3% | [3] 47.6% | [4] 86% | [5] 10.1% | [6] 58.1% | [7] 45% | [8] 46.5% | [9] 27.8% | [10] 79.1%

O=c1n(C2OC(CO)C(O)C2O)ccc2nccn12 (stereo not given)
inactive: [1] 113% | [2] 110% | [3] 114% | [4] 127% | [5] 99.9% | [6] 105% | [7] 116% | [8] 96% | [9] 103% | [10] 126%

O=C1C=CC2(O)OC(c3ccccc3)CC(=O)C2=C1O (stereo not given)
active: [7] -17%
inactive: [1] 79.2% | [2] 99.7% | [3] 90% | [4] 86.5% | [5] 93.6% | [6] 93.8% | [8] 85.6% | [9] 93.6% | [10] 118%

O=C(Nc1ccc(Oc2cccc(F)c2)c(Cl)c1)c1cnccn1
inactive: [1] 44.9% | [2] 61.8% | [3] 46.3% | [4] 42.4% | [5] 22.1% | [6] 51.5% | [7] 22.3% | [8] 39.1% | [9] 46.5% | [10] 15.5%

O=C1c2ccccc2C(=O)c2cc(Cn3c[n+](Cc4ccc5ccccc5c4)c4ccccc43)ccc21
inactive: [1] 56.5% | [2] 63.9% | [3] 75.4% | [4] 76.2% | [5] 63.4% | [6] 15.6% | [7] 34.1% | [8] 91% | [9] 61.2% | [10] 24.4%

COc1cc2c(cc1-c1c(C)noc1C)ncc1nc(C3CCOCC3)n(C3CCC(OC(F)F)CC3)c12 (stereo not given)
inactive: [1] 56.7% | [2] 67.9% | [3] 52.4% | [4] 30.4% | [5] 72.6% | [6] 21.8% | [8] 57.4% | [9] 51.8% | [10] 22.6%
active: [7] 3.74%

O=C1CCc2c(sc3[nH]c(=S)n(-c4cc(C(F)(F)F)cc(C(F)(F)F)c4)c(=O)c23)C1
inactive: [9] 18.1%
active: [1] -10.7% | [2] -19% | [3] 9.28% | [4] -27.1% | [5] 5% | [6] -61.8% | [7] -46.6% | [8] 5.85% | [10] -80%

C=C1C(=O)O[C@H]2[C@H]1CC/C(COC(=O)NCc1ccc(Cn3c(=O)sn(CCCC)c3=O)cc1)=C\CC[C@@]1(C)O[C@@H]21
inactive: [1] 80.8% | [2] 78.5% | [3] 105% | [4] 91.6% | [5] 95.4% | [8] 93.5% | [9] 41.8%
active: [6] -6.79% | [7] -55.8% | [10] -25%

c1ccc2cc(Cn3cc[n+](Cc4ccc5ccccc5c4)c3)ccc2c1
active: [6] -13.3% | [7] -11.7% | [10] -73.9%
inactive: [1] 41.6% | [2] 52.1% | [3] 62.8% | [4] 42.1% | [5] 39.6% | [8] 67.6% | [9] 52.2%

CC1(C)CC[C@]2(CO)CC[C@]3(C)[C@H](CC[C@@H]4[C@@]5(C)CC[C@H](O)C(C)(C)[C@@H]5CC[C@]43C)[C@H]2[C@H]1O
inactive: [1] 87.1% | [2] 79.1% | [3] 69.2% | [4] 54.6% | [5] 21% | [6] 105% | [7] 84.8% | [8] 56.8% | [9] 79.3% | [10] 93.8%

CCCCC#Cc1c(I)n(C2OC(CO[Si](C)(C)C(C)(C)C)C3OC(C)(C)OC32)c(=O)[nH]c1=O (stereo not given)
active: [6] -30.5% | [10] -59.1%
inactive: [1] 78% | [2] 88.2% | [3] 84.3% | [4] 102% | [5] 107% | [7] 79.9% | [8] 94% | [9] 82.4%

O=C1/C(=C/c2ccc(Br)cc2)COc2ccc(O)cc21
inactive: [1] 101% | [2] 95.5% | [3] 95.6% | [4] 99% | [5] 102% | [6] 99.9% | [7] 15.8% | [8] 91.1% | [9] 76.4% | [10] 86.8%

CNC(=O)c1cc(Oc2ccc3nc(NC(=O)NC(C)C)sc3c2)ccn1
inactive: [1] 87.5% | [2] 79.2% | [3] 95.2% | [4] 75.6% | [5] 86.8% | [6] 63.3% | [7] 59.3% | [8] 64.3% | [9] 80.3% | [10] 78.8%

CC(Cc1cccc2ccccc12)C(N)=O (stereo not given)
inactive: [1] 99.9% | [2] 100% | [3] 98.1% | [4] 94.6% | [5] 110% | [6] 81.1% | [7] 96.6% | [8] 96.7% | [9] 97.7% | [10] 111%

CCCCCCCCOC(=O)c1c(C)[nH]c(/C=C2\N=C(c3ccc[nH]3)C=C2OC)c1C
inactive: [3] 26% | [4] 12.7% | [5] 10.2%
active: [1] 3.19% | [2] 9.15% | [6] -12.5% | [7] 4.04% | [8] -10.9% | [9] -40.1% | [10] -33.7%
